# Laboratory results published in paper PMC4336329 (PLoS ONE, 2015).
# In all, about 310,000 compounds went through this assay and about 14,000 (4.5%) showed an effect of 50% or more. Effects have a minus sign here. Only a selection was taken, and strong results are over-represented in it overall.
# Biological target: human ether-à-go-go-related gene (hERG) potassium channel (human, UniProt Q12809)
# Test: primary screen, population patch clamp on CHO cells stably expressing hERG; higher = less effect of the substance
# 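Further: peak tail current of the secondary pulse compared with the same well before compound.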
# Chain of human ether-à-go-go-related gene (hERG) potassium channel (Q12809 whole entry, looked up): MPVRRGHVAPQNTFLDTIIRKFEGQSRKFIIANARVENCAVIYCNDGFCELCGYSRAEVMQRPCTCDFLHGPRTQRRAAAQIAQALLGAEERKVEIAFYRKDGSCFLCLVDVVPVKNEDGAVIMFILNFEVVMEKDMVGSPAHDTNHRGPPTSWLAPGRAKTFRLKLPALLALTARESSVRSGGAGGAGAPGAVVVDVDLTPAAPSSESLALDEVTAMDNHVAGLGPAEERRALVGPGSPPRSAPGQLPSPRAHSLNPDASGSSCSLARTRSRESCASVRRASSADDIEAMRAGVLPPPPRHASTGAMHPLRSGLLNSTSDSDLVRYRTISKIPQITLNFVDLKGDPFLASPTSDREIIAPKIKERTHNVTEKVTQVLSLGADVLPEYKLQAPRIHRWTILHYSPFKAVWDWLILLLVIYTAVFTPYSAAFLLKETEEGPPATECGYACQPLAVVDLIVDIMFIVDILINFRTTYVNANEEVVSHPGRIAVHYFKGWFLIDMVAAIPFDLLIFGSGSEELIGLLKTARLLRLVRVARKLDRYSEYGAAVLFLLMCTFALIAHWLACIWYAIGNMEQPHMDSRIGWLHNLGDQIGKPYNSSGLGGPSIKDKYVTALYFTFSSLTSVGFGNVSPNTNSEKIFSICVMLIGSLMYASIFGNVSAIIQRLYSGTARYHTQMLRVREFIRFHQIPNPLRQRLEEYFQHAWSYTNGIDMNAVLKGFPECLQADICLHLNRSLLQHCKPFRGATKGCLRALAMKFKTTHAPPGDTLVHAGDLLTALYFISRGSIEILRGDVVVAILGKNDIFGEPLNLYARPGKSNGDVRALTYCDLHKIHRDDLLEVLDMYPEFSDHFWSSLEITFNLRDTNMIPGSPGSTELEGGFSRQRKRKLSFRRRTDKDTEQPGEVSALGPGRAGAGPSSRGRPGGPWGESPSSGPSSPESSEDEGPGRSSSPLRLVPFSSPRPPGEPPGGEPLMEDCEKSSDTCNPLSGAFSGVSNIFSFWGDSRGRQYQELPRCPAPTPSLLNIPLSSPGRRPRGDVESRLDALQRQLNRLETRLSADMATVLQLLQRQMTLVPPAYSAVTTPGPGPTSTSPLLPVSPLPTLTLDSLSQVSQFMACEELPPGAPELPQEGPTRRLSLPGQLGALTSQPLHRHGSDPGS
row,SMILES,"hERG current change (%, negative = inhibition) at 10uM"
1,COc1ccc(C2C=C(c3ccccc3)Nc3ncnn32)cc1 (centres unmarked),-57.4%
2,O=C(NNS(=O)(=O)c1ccccc1)C(O)(c1ccccc1)c1ccccc1,7.23%
3,O=C(CN1CCN(Cc2ccccc2)CC1)Nc1cccc(Cl)c1,-60.7%
4,COC(=O)c1ccccc1C(=O)N1CCCC(CCC(=O)NCc2ccc(F)c(F)c2)C1 (centres unmarked),-10.1%
5,O=C(Nc1cccc(-c2cscn2)c1)C1CCN(Cc2ccsc2)CC1,-65%
6,COc1ccc(CCN(C)C(=O)C2CCCN(Cc3ccc(OC)c(OC)c3)C2)cc1OC.O=C(O)C(=O)O (centres unmarked),-3.31%
7,C=CCc1ccccc1OCC(O)CN1CCN(Cc2ccc3c(c2)OCO3)CC1 (centres unmarked),-91%
8,CC(C)(C)c1ccc(C(=O)NNC(=O)CCc2ccccc2)cc1,7.16%
9,COC(=O)C1=C(C)N(CC2CC2)C(=NCc2cc(OC)c(OC)c(OC)c2)N[C@H]1c1ccccc1,-17.5%
10,Cc1cc2c(NC(=O)CCCC(=O)O)cccc2nn1,13.6%
11,Cc1ccc(NC(=O)OCCN2CCN(S(=O)(=O)c3ccc(C)cc3)CCC2=O)cc1,-18.5%
12,CCCCCn1c(N(C)Cc2ccccc2)nc2c1c(=O)[nH]c(=O)n2C,-17.1%
13,CC(=O)N1CCN(Cc2nc3cc(NC(=O)c4ccc(F)cc4)ccc3n2C)CC1,-8.9%
14,Cc1ccc(NC(=O)NCCCN2CCOCC2)cc1,4.63%
15,CCOC(=O)COc1ccc(C2CC(C)=NN2c2ccccc2)cc1 (centres unmarked),-0.31%
16,OC(COc1ccc(OCC(O)CN2CCN(Cc3ccccc3)CC2)cc1)CN1CCN(Cc2ccccc2)CC1 (centres unmarked),5.65%
17,O=C(CCC(=O)N1CCOc2ccccc21)NCCCc1ccccc1,-17.5%
18,CCOC(=O)C1=C(CC)Nc2ccccc2N=C1NC(=O)Nc1ccccc1OC,13.8%
19,O=C(CN1C(=O)NC(c2ccccc2)(c2ccccc2)C1=O)NC1CCS(=O)(=O)C1 (centres unmarked),5.23%
20,O=C(Nc1ccncc1)c1cccc(S(=O)(=O)N2CCOCC2)c1,-58.4%
21,CCOCCCN(C)C1CCN(C(=O)c2oc3ccccc3c2NC(=O)Cc2ccc([N+](=O)[O-])cc2)CC1,-81.5%
22,CCOc1cc(/C=N/NC(=O)c2ccc(N(C)S(=O)(=O)c3ccccc3)cc2)ccc1OC,-33%

row,SMILES,"hERG current change (%, negative = inhibition) at 10uM"
1,COc1ccccc1CNS(=O)(=O)c1csc(C(N)=O)c1,20.1%
2,CN(C)c1nc(N(C)C)nc(N(C#N)CCOc2ccccc2)n1,-4.58%
3,COc1ccc(-c2cc(-c3ccc(Br)cc3)nc3ncnn23)cc1OC,-34.4%
4,CCc1ccc(C(=O)COC(=O)c2ccco2)cc1,9.18%
5,COC(=O)C1CCN(Cc2nnc(-c3ccccc3)o2)CC1,16.1%
6,O=C1c2ccccc2N2C(=O)c3ccccc3C2N1Cc1ccccc1 (centres unmarked),-57.9%
7,CSc1ccc(NC(=O)NCCN2CCc3ccccc3C2)cc1,-43.6%
8,O=C(Nc1ccccc1)/C(=C/c1ccc([N+](=O)[O-])cc1)NC(=O)c1ccco1,6.42%
9,OCCN(CC#CC(O)(c1ccccc1)c1ccccc1)CCO,5.56%
10,CCN1CCCCC(=N/O)/C(=N/O)CCCC1,25.5%
11,Cc1ccc2c(c1)cc(CN(Cc1ccc3c(c1)OCO3)C(=O)c1ccccc1)c1nnnn12,-11.5%
12,COc1ccc(CCC(=O)NCCS(=O)(=O)N2CCN(c3ccccc3OC)CC2)cc1,-8.87%
13,O=C(COc1ccccc1-c1ccccc1)NN=C1CCCC1,-6.03%
14,CN(C)c1cc2c(cc1NS(=O)(=O)c1ccccc1)n(C)c(=O)n2C,10.5%
15,Cc1nc2ccc(NC(=O)c3cccs3)cc2c(=O)n1Cc1ccc(Cl)cc1,9.84%
16,COc1ccc(-c2csc(NC(=O)c3cc(=O)c4ccccc4o3)n2)cc1OC,4.58%
17,COc1ccc(S(=O)(=O)NCC2CCCN(Cc3ccc(C)o3)C2)cc1 (centres unmarked),-25.5%
18,CCOC(=O)N1CCN(C(=O)c2cc(S(=O)(=O)N3CCc4ccccc43)ccc2OC)CC1,-52.1%
19,COc1ccccc1N1CCN(Cc2cccc(OC)c2O)CC1,-64.9%
20,CCc1cc(S(=O)(=O)N2CCN(C(=O)c3ccco3)CC2)ccc1OC,1.76%
21,Cc1cccc(CN2CCC(n3nccc3NC(=O)CCCc3ccccc3)CC2)n1,-20.2%
22,CCOC(=O)C1(Cc2ccc(OC)cc2)CCN(C(=O)CCn2cccn2)CC1,-7.25%
